Measurements published in PubChem BioAssay (NCATS).
Records with an inconclusive call do not appear. Activity calls are given as the source filed them. Calls follow the shape of the dose curve; as a rule, active = well fitted inhibition curve with a large enough effect; inconclusive = small, poorly fitted or top-dose-only effect; inactive = flat fitted curve, though single readings scatter.

Key:
[1] = system: CRL-7250; assay: Cytotoxic Profiling of Annotated Libraries Using Quantitative High-Throughput Screening (AID 1296008); conditions: Five cell lines viability, CellTiter-Glo ATP luminescence, 48-72 h; max response: stronger effect = lower value; as to max response: % is scaled to controls: 0 for no effect and ±100 for the full control effect
In short: (§1)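 Cells exposed to compounds for 48 or 72 hr at 37 degrees Celsius. Viability read as ATP-coupled luminescence with CellTiter-Glo after 10 min at room temperature.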

[2] = system: HEK293; assay: as above; conditions: Five cell lines viability, CellTiter-Glo ATP luminescence, 48-72 h; max response: stronger effect = lower value
In short: as §1

[3] = system: HaCat; assay: as above; conditions: Five cell lines viability, CellTiter-Glo ATP luminescence, 48-72 h; max response: stronger effect = lower value
In short: as §1

[4] = system: KB-3-1; assay: as above; conditions: Five cell lines viability, CellTiter-Glo ATP luminescence, 48-72 h; max response: stronger effect = lower value
In short: as §1

[5] = system: NIH3T3; assay: as above; conditions: Five cell lines viability, CellTiter-Glo ATP luminescence, 48-72 h; max response: stronger effect = lower value
In short: as §1

[6] = system: HACAT; assay: qHTS assay to identify novel small-molecules to repurpose for Merkel cell carcinoma treatment (AID 1296009); conditions: MCC and control cell lines, CellTiter-Glo viability, 72 h; at 44.8 µM (top of the series) unless noted
In short: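 Cells were treated for 72 hr at 37 degree celsius with compounds in 8- or 11-point dose response. Viability was read by CellTiter-Glo luminescence, normalized to no-cell (cytotoxicity) and DMSO controls.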

[7] = system: ICS; assay: qHTS profiling for inhibitors of Plasmodium falciparum proliferation (AID 504749);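 also: 0% = DMSO vehicle and full inhibition = artemisinin control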; conditions: P. falciparum in erythrocytes, SYBR Green DNA, 72 h; series mostly up to 28.7 µM
In short: (§2)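 P. falciparum-infected erythrocytes (0.3% parasitemia, 2.5% hematocrit) incubated with compound 72 h at 37 C, 5% CO2. Parasite DNA detected by SYBR Green after lysis, overnight at room temperature; normalised to 0.29 uM artemisinin and DMSO.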

[8] = system: JCK; assay: as above; conditions: P. falciparum in erythrocytes, SYBR Green DNA, 72 h; series mostly up to 28.7 µM
In short: as §2

[9] = system: N140; assay: as above; conditions: P. falciparum in erythrocytes, SYBR Green DNA, 72 h; series mostly up to 28.7 µM
In short: as §2

[10] = system: P93_24; assay: as above; conditions: P. falciparum in erythrocytes, SYBR Green DNA, 72 h; series mostly up to 28.7 µM
In short: as §2

[11] = system: P94_40; assay: as above; conditions: P. falciparum in erythrocytes, SYBR Green DNA, 72 h; series mostly up to 28.7 µM
In short: as §2

[12] = system: PAD; assay: as above; conditions: P. falciparum in erythrocytes, SYBR Green DNA, 72 h; series mostly up to 28.7 µM
In short: as §2

[13] = system: PC15; assay: as above; conditions: P. falciparum in erythrocytes, SYBR Green DNA, 72 h; series mostly up to 28.7 µM
In short: as §2

[14] = system: PC26; assay: as above; conditions: P. falciparum in erythrocytes, SYBR Green DNA, 72 h; series mostly up to 28.7 µM
In short: as §2

[15] = system: PC49; assay: as above; conditions: P. falciparum in erythrocytes, SYBR Green DNA, 72 h; series mostly up to 28.7 µM
In short: as §2

[16] = system: SC27B; assay: as above; conditions: P. falciparum in erythrocytes, SYBR Green DNA, 72 h; series mostly up to 28.7 µM
In short: as §2

[17] = system: TAB109; assay: as above; conditions: P. falciparum in erythrocytes, SYBR Green DNA, 72 h; series mostly up to 28.7 µM
In short: as §2

[18] = system: TAB113; assay: as above; conditions: P. falciparum in erythrocytes, SYBR Green DNA, 72 h; series mostly up to 28.7 µM
In short: as §2

[19] = system: TAB165; assay: as above; conditions: P. falciparum in erythrocytes, SYBR Green DNA, 72 h; series mostly up to 28.7 µM
In short: as §2

[20] = system: W2; assay: as above; conditions: P. falciparum in erythrocytes, SYBR Green DNA, 72 h; series mostly up to 28.7 µM
In short: as §2

Measured: max response
Also: nearly all actives have a fitted effect of over 60% in size.

CC1=C(CO)C2(C)CCCC(C)(C)C2C(O)C1O (stereo not drawn)
inactive: [1] -6.52% | [2] -5.93% | [3] | [4] | [5] | [6]

CC[C@H](NC(=O)c1c(O)c(-c2ccccc2)nc2ccccc12)c1ccccc1
inactive: [1] | [2] -9.53% | [3] | [4] -1.35% | [5] | [6]

C[C@@H]1O[C@@H](O[C@H]2[C@H](O[C@H]3[C@H](O[C@H]4CC[C@@]5(C)C(CC[C@]6(C)C5CC=C5[C@@H]7CC(C)(C)CC(=O)[C@]7(C)CC[C@]56C)[C@@]4(C)CO)O[C@H](C(=O)O)[C@@H](O)[C@@H]3O)O[C@H](CO)[C@H](O)[C@@H]2O)[C@H](O)[C@H](O)[C@H]1O (stereo partly drawn)
inactive: [1] -2.01% | [2] -1.03% | [3] | [4] | [5] 0.221% | [6] inactive [at 9.27 µM]

C/C=C1/[C@H](O[C@@H]2O[C@H](CO)[C@@H](O)[C@H](O)[C@H]2O)OC=C(C(=O)OC)[C@H]1CC(=O)OCCc1ccc(O)c(O)c1
inactive: [1] -12.9% | [2] -8.69% | [3] | [4] 4.42% | [5] | [6] inactive [at 17.4 µM]

C=C(CCO)C(=O)OCC1OCC(OC(=O)C(=C)CCO[C@@H]2O[C@H](CO)[C@@H](O)[C@H](O)[C@H]2O)C(O)C1O (stereo partly drawn)
inactive: [1] -6.14% | [2] 0.294% | [3] | [4] 4.34% | [5] -5.54% | [6] inactive [at 17.4 µM]

C/C=C1/[C@H](O[C@@H]2O[C@H](CO)[C@@H](O)[C@H](O)[C@H]2O)OC=C(C(=O)OC)[C@H]1CC(=O)OCCc1ccc(OC(=O)C[C@@H]2C(C(=O)OC)=CO[C@@H](O[C@@H]3O[C@H](CO)[C@@H](O)[C@H](O)[C@H]3O)/C2=C/C)cc1
inactive: [1] -8.75% | [2] -1.34% | [3] | [4] | [5] 2.32% | [6] inactive [at 9.27 µM]

CC1=C(C)C(=O)OC(C(C)C2C(O)CC3C4C5OC5C5(O)CC(OC6OC(CO)C(OC7OC(C)C(O)C(O)C7O)C(O)C6O)CC(O)C5(C)C4CCC32C)C1 (stereo not drawn)
inactive: [1] -10% | [2] -3.17% | [3] | [4] 2.34% | [5] 0.724% | [6] inactive [at 17.4 µM]

C=C1CC[C@H]2[C@@](C)(CCC(OC3OC(CO)C(O)C(O)C3O)[C@@]2(C)CO)C1C(=O)CC1=CCOC1=O (stereo partly drawn)
inactive: [1] | [2] -9.97% | [3] | [4] | [5] | [6] inactive [at 17.4 µM]

O=C(O)CCc1cccc(O)c1O[C@@H]1O[C@H](CO)[C@@H](O)[C@H](O)[C@H]1O
inactive: [1] 3.73% | [2] -3.2% | [3] | [4] 8.15% | [5] | [6]

O=C(/C=C/c1ccc(O)c(O)c1)OC[C@H]1O[C@@H](OC2CCCCC2O)[C@H](O)[C@@H](O)[C@@H]1O (stereo partly drawn)
inactive: [1] | [2] -0.405% | [3] | [4] 1.68% | [5] | [6] inactive [at 17.4 µM]

Cc1cc(C)c2nc(-c3ccccn3)cc(C(=O)Nc3ccc(S(=O)(=O)Nc4onc(C)c4C)cc3)c2c1
inactive: [1] -3.09% | [2] -20.7% | [3] | [4] 1.46% | [5] 1.48% | [6]

C=C(CCO[C@@H]1O[C@H](CO)[C@@H](O)[C@H](O)[C@H]1O)C(=O)O
inactive: [1] -12.8% | [2] -3.91% | [3] | [4] | [5] -0.513% | [6]

COC1CC(O[C@H]2CC[C@@]3(C)C(=CC[C@]4(O)C3[C@H](O)[C@@H](O)[C@]3(C)[C@@H]([C@H](C)O)CC[C@@]34O)C2)OC(C)C1OC1CC(OC)C(OC2CC(OC)C(OC3OC(C)C(OC4OC(CO)C(O)C(O)C4O)C(OC)C3O)C(C)O2)C(C)O1 (stereo partly drawn)
inactive: [1] -21.7% | [2] -82.7% | [3] | [4] 2.22% | [5] -54.6% | [6] inactive [at 9.27 µM]

CCCC/C=C\CCCCCc1cc(=O)c2ccccc2n1C
inactive: [1] -5.2% | [2] -7.72% | [3] | [4] | [5] | [6]

O=C(O)C[C@H]1CCC(=O)[C@@H]1C/C=C\CCO
inactive: [1] | [2] 0.813% | [3] | [4] 0.282% | [5] | [6]

C=C(C)[C@@H]1CC[C@]2(C(=O)O)CC[C@]3(C)C(CCC4[C@]5(C)C(CC[C@]43C)C(C)(C)[C@@H](O)[C@@H]5C(=O)O)C12 (stereo partly drawn)
inactive: [1] | [2] -0.322% | [3] | [4] | [5] | [6] inactive [at 17.4 µM]

Fc1ccccc1-c1nc2ccn(Cc3ccc(-c4ccc(C(F)(F)F)cc4C(F)(F)F)nn3)cc-2n1
inactive: [1] 1.68% | [2] -5.52% | [3] | [4] -0.729% | [5] -4.04% | [6]

C[C@@H]1O[C@@H](OC2C(O[C@H]3[C@H](O[C@H]4CC[C@@]5(C)C(CC[C@]6(C)C5CC=C5C7CC(C)(C)CC(O)[C@]7(C)CC[C@]56C)C4(C)C)O[C@H](C(=O)O)[C@@H](O)[C@@H]3O)OC(CO)C(O)C2O)[C@H](O)[C@H](O)[C@H]1O (stereo partly drawn)
inactive: [1] 4.13% | [2] -5.35% | [3] | [4] 3.37% | [5] 1.38% | [6] inactive [at 9.27 µM]

COc1cccc(OC)c1-c1cc(C(=O)N[C@@H](CC(C)C)C(=O)O)nn1-c1ccnc2cc(Cl)ccc12
inactive: [1] | [2] -1.22% | [3] | [4] | [5] | [6]

COc1c(C)c(OCC=C(C)C)cc2c1COC2=O
inactive: [1] -4.58% | [2] 3.79% | [3] | [4] 4.15% | [5] 2.66% | [6]

CN[C@H](CNC(=O)N1CCC[C@@H]([C@@H](OCCNC(=O)OC)c2cccc(Cl)c2)C1)C[C@H]1CCCOC1
inactive: [1] -5.16% | [2] 0.31% | [3] | [4] 1.87% | [5] | [6]

C[C@@H]1O[C@@H](O[C@H]2[C@H](O[C@H]3[C@H](O[C@H]4CC[C@@]5(C)C(CC[C@]6(C)C5CC=C5[C@@H]7CC(C)(C)C[C@@H](O)[C@]7(C)CC[C@]56C)[C@@]4(C)CO)O[C@H](C(=O)O)[C@@H](O)[C@@H]3O)O[C@H](C(=O)O)[C@H](O)[C@@H]2O)[C@H](O)[C@H](O)[C@H]1O (stereo partly drawn)
inactive: [1] -5.52% | [2] -6.47% | [3] | [4] -1.92% | [5] | [6] inactive [at 9.27 µM]

O=C1C[C@@]2(C(=O)N1)C(=O)N(Cc1ccc(Br)cc1F)C(=O)c1cccn12
inactive: [1] -0.124% | [3] -21% | [4] 1.61% | [5] 1.31%

C/C=C/C=C/C=C/C(=O)N(C)C(C(=O)NC(C)C(=O)N1CCCC1C(N)=O)C(C)C (stereo not drawn)
inactive: [1] -4.46% | [2] 2.9% | [3] | [4] | [5] 0.323% | [6] inactive [at 17.4 µM]

CCc1cccc2c3c([nH]c12)[C@@](CC)(CC(=O)O)OCC3
inactive: [7] | [8] | [9] | [10] | [11] | [12] | [13] | [14] | [15] | [16] | [17] | [18] | [19] | [20] | [1] 0.605% | [2] 3.28% | [3] | [4] | [5] 1.91% | [6]

C=C[C@@]1(C)CCC2=C([C@H]1OC(C)=O)[C@H](OC(C)=O)CC1[C@](C)(C(=O)OC)CC[C@H](OC(C)=O)[C@]21C (stereo partly drawn)
inactive: [1] -6.44% | [2] 0.95% | [3] | [4] | [5] | [6] inactive [at 17.4 µM]
